Results on 46 sequences are retold here after paper PMC7819943, “Rice protein-binding microarrays: a tool to detect cis-acting elements near promoter regions in rice”.

Over roughly 68,000 sequences, “fluorescence intensity (a.u.)” has its median near 9,100; the highest 2% begin near 16,000. This excerpt belongs to a sample that is enriched for the highest values.

Chain of OsWRKY34 (Q0JBA9 entry or part of it): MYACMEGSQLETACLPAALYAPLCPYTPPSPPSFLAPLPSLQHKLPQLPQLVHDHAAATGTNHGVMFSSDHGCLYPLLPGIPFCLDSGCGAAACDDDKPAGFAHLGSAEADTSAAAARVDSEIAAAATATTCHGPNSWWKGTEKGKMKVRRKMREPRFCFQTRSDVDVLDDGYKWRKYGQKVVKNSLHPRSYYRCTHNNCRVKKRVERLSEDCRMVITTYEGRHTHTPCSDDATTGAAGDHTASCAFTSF

The target in the experiment is OsWRKY34 (Oryza sativa, UniProt Q0JBA9 1-250). The experiment can be described thus: protein-binding microarray (RPBM); PBS, 2% BSA, 51.3 ng/ul salmon testes DNA, 50 uM zinc acetate, 200 nM TF, 25 C, 1 h; high values mean tight binding. The conditions noted are these: protein: recombinant; tags: N-terminal polyhistidine and DsRed monomer fusion (pET32a); label: CyDye5-dUTP incorporated in the synthesized complementary strand; 3' TTTTT single-stranded linker to array surface; dsDNA, one strand shown. A digest of the protocol:
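Transcription factors were each fused at the N-terminus to a polyhistidine tag plus DsRed and expressed in E. coli BL21-CodonPlus before Ni–NTA purification. Binding to a double-stranded custom Agilent array was carried out with 200 nM protein at 25 °C for 1 h in PBS, 2% BSA, salmon testes DNA and 50 µM zinc acetate. The binding signal is per-feature fluorescence intensity, in arbitrary units, on an Axon 4000B scanner.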
For the sequence “CGCTCCTCGCGGCCGCCGCCGCCGCCTCCCTCCTCGCCTTCGGAGTCACCTAGTGCAG”, the binding signal was 8660 fluorescence intensity (a.u.).

Take “CACTACCTCAGTATTCTCTACTACTACTCTTTTCTCAGAGCGGAGTCACCTAGTGCAG”: the binding signal is 8470 fluorescence intensity (a.u.).

In the case of “GCAACTGTGTTTTCAATTCTGCAAATGCTATTCTCTGTTACGGAGTCACCTAGTGCAG”, the binding signal was 11800 fluorescence intensity (a.u.).

For “CCACAGCGCCTCCACTGCCTGCAGGGACGCCACCGCTACCCGGAGTCACCTAGTGCAG”, the binding signal was 8450 fluorescence intensity (a.u.).

Consider “GGTGGTGGTGGTGGTGGTGGTGGTGTAGGAGGAGGAGGAGCGGAGTCACCTAGTGCAG”, for which the binding signal is 27600 fluorescence intensity (a.u.).

In the case of “CTACACTCCTAATCTCTCTCTCTTTCTCGAGTGGAATCCACGGAGTCACCTAGTGCAG”, the binding signal is 8970 fluorescence intensity (a.u.).

With “TGATGTCTTATCTCGGGTCTCATCTTTTCGCTTATGCTTACGGAGTCACCTAGTGCAG”, the binding signal is 8990 fluorescence intensity (a.u.).

For “GTCATTGTTTGGAGTGGAGTTTTGCTTAGATTAATCTGTCCGGAGTCACCTAGTGCAG”, the binding signal is 8860 fluorescence intensity (a.u.).

In the case of “TTTGGGTGGTGGCAGTTGACAGAAGAGAGTGAGCACACAGCGGAGTCACCTAGTGCAG”, the binding signal is 8270 fluorescence intensity (a.u.).

On to “GGGTGGGGAAGAAGAGGGGAAGCGGGGAGGAGGAGAGGGACGGAGTCACCTAGTGCAG”, for which the binding signal is 9680 fluorescence intensity (a.u.).

For “AACAAAAGCACCCCTGTCCGATCCTATATTTGTTGCAGTTCGGAGTCACCTAGTGCAG”, the binding signal was 9240 fluorescence intensity (a.u.).

In the case of “TGCTGCTGGTTACTTGTATTAATACATTATAGAAAATGAGCGGAGTCACCTAGTGCAG”, the binding signal was 8070 fluorescence intensity (a.u.).

Take “AAGGGTGGGCGTGATGGAGTTTGGATGGGCCCTGCGACGGCGGAGTCACCTAGTGCAG”: the binding signal was 9160 fluorescence intensity (a.u.).

Take “GAGCTGGGGTGGTGTTTGTTTGTGGGTGTGTTTGTGTGCTCGGAGTCACCTAGTGCAG”: the binding signal is 15900 fluorescence intensity (a.u.).

On to “GGGGTAATTTCTCTGTGTTTTGAGTTGAGGGAGATAATTCCGGAGTCACCTAGTGCAG”, for which the binding signal is 16900 fluorescence intensity (a.u.).

For the sequence “ACCCACTTTCGACTCCATGAATTTCATCACATTTGTTTTACGGAGTCACCTAGTGCAG”, the binding signal is 18600 fluorescence intensity (a.u.).

Consider “GATGCCATTTTTAAACAATTCCATGCCTTGTTTCCATTTCCGGAGTCACCTAGTGCAG”, for which the binding signal is 13400 fluorescence intensity (a.u.).

Take “ACGTAACACCTAGCAATTTTCTTCTCGCGAAATAAACAGTCGGAGTCACCTAGTGCAG”: the binding signal was 8500 fluorescence intensity (a.u.).

Consider “TCCACACACCCCGCTTGCTAACCAACCGTGACACGCAACCCGGAGTCACCTAGTGCAG”, for which the binding signal was 10100 fluorescence intensity (a.u.).

Regarding “TTTCGATTGTTGTTTATTTTCCAGCATTAGTTTTTAAATCCGGAGTCACCTAGTGCAG”, the binding signal was 8320 fluorescence intensity (a.u.).

For “GTCTGAGTACACTTCTGAGGCTTCTTTGGTCGTTTTGGCCCGGAGTCACCTAGTGCAG”, the binding signal was 9790 fluorescence intensity (a.u.).

Turning to “ATCCTCTCCCGCACCAGCTATAAACCGCCACACGCCCTCGCGGAGTCACCTAGTGCAG”, the binding signal was 8650 fluorescence intensity (a.u.).

Regarding “TATCACGATATTCTACCTCGCTCTCATGGGCTAGATCACCCGGAGTCACCTAGTGCAG”, the binding signal is 9500 fluorescence intensity (a.u.).

“GGGAGGGGAGGACGGCGACGGCGGCGGCGGCGGGGTGTGGCGGAGTCACCTAGTGCAG”: the binding signal is 10800 fluorescence intensity (a.u.).

For the sequence “TTGACACCGTTAACTTTTTAGCATATGTTTGACCGTTCATCGGAGTCACCTAGTGCAG”, the binding signal is 9610 fluorescence intensity (a.u.).

For the sequence “TCGTGCGTGCGTGTTTAATTGTCAACCCATACACAACTTGCGGAGTCACCTAGTGCAG”, the binding signal was 8510 fluorescence intensity (a.u.).

With “TTGGTTGGTTGGTTATACAAAGACGCTACGAGTCCGGGAACGGAGTCACCTAGTGCAG”, the binding signal was 12400 fluorescence intensity (a.u.).

With “CTCGTTATATCTATTATAAATTTTTTAATATACATGTTATCGGAGTCACCTAGTGCAG”, the binding signal was 9040 fluorescence intensity (a.u.).

Regarding “ATACTCCCTTCGTTTCGAAATGTTTGACGCCGTTGACTTTCGGAGTCACCTAGTGCAG”, the binding signal is 14300 fluorescence intensity (a.u.).

As for “AATCAGAATATTACCTTCTTGTATTTGTTCTCTGTAGGAACGGAGTCACCTAGTGCAG”, the binding signal was 8870 fluorescence intensity (a.u.).

As to “TTTCTTCATTTCATGATTGTATATTCTGGTGTTTTTGTGGCGGAGTCACCTAGTGCAG”, the binding signal was 9250 fluorescence intensity (a.u.).

With “CTCGGGAGAGGGGAGGCGTAGATTCTTCTGTTGCTTCAGTCGGAGTCACCTAGTGCAG”, the binding signal was 10300 fluorescence intensity (a.u.).

“ATATACACATTCTCCCATTGCTATATTATCTGTATTCTGACGGAGTCACCTAGTGCAG”: the binding signal was 13400 fluorescence intensity (a.u.).

In the case of “GGACCACCCTGCCGCGGACATCACCCATCTCGTCATCTCCCGGAGTCACCTAGTGCAG”, the binding signal is 9570 fluorescence intensity (a.u.).

In the case of “ATGCCATTTTTCCCGTTTGTTGCAATTGCAAAACATTTTTCGGAGTCACCTAGTGCAG”, the binding signal was 8580 fluorescence intensity (a.u.).

With “GGGTGAGTGTGTGTTGTGCGTTGTGAGTGTGTATGTGTTTCGGAGTCACCTAGTGCAG”, the binding signal was 17200 fluorescence intensity (a.u.).

Consider “GAGCTTATAGGGTGGGTTGTGTCCATGGAGTAACTATTATCGGAGTCACCTAGTGCAG”, for which the binding signal was 18600 fluorescence intensity (a.u.).

In the case of “AGTTGGGCAGCAGTGGGTTGTGATATACTATGTGAATTATCGGAGTCACCTAGTGCAG”, the binding signal was 9100 fluorescence intensity (a.u.).

On to “GTTAGCTTCTACATTTCTCGTTTCTGCTGAAAATAGTGGACGGAGTCACCTAGTGCAG”, for which the binding signal was 9540 fluorescence intensity (a.u.).

For the sequence “AACATCTGCCTGCTCACTAAAATGATCTACCGGCTTTTTTCGGAGTCACCTAGTGCAG”, the binding signal is 8620 fluorescence intensity (a.u.).

As for “CTGGGTGTTCAGATATATTACTAGAGGTCATACCATACAACGGAGTCACCTAGTGCAG”, the binding signal was 8130 fluorescence intensity (a.u.).

Turning to “GGTGCTTGTTTAATCAAAGCTTGCTATTTGGTACTTTTTTCGGAGTCACCTAGTGCAG”, the binding signal was 8940 fluorescence intensity (a.u.).

As for “GCGCCGTTGTTCTTCCTGCCACATCCATCCTGGTGAGCACCGGAGTCACCTAGTGCAG”, the binding signal is 12700 fluorescence intensity (a.u.).

As for “AGATGACGCCGTTGACTTTTTATCACATGTTTAACCATTCCGGAGTCACCTAGTGCAG”, the binding signal was 42300 fluorescence intensity (a.u.).

Take “TGGGAGCTTTGCTTGGGGTGTGTGTGTGTTTGGGTGGTGCCGGAGTCACCTAGTGCAG”: the binding signal is 10900 fluorescence intensity (a.u.).

With “TTTAATATATAACACCGTTGACTTTTTATCAAACGTTTGACGGAGTCACCTAGTGCAG”, the binding signal is 23400 fluorescence intensity (a.u.).
